Reference: PubChem BioAssay (EPA / NIEHS)
Results filed as inconclusive are left out. Where a structure was tested more than once in an assay, its records may differ in their call. Calls of active or inactive are those of the source. The calls were made as follows: active = hit-call score of the fitted dose curve at least 0.9, where 1 is the maximum; inconclusive = response in the unintended direction; inactive = score below 0.9.

Legend:
[1] = target: Peroxisome proliferator-activated receptor gamma (Homo sapiens) (UniProt P37231); assay: ATG_PPARg_TRANS: Attagene TRANS-FACTORIAL HepG2 Assay for human Peroxisome Proliferator-activated Receptor-gamma (PPARg) (AID 2283007)
Peroxisome proliferator-activated receptor gamma (Homo sapiens), sequence (P37231 whole entry, looked up): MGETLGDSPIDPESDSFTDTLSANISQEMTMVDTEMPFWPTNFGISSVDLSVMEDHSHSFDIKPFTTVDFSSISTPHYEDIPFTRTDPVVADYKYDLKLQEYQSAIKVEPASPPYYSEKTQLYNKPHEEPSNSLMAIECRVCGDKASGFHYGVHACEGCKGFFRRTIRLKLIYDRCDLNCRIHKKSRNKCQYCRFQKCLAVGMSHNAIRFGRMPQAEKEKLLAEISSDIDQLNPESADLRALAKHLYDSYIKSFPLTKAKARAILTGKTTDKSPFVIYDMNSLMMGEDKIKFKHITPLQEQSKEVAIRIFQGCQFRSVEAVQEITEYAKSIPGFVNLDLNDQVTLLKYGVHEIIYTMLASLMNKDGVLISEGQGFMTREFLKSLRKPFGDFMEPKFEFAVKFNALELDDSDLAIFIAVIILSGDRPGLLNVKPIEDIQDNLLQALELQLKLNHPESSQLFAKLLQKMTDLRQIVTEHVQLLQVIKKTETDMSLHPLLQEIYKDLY
Procedure, shortened: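 Twenty-four hours after chemical dosing of transiently transfected HepG2 cells, isolated RNA was converted to cDNA, reporter sequences amplified and 6-FAM-labelled, then HpaI-digested and analysed by capillary electrophoresis. Signal increase against DMSO was fitted.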

[2] = target: Nuclear receptor subfamily 1 group I member 2 (Homo sapiens) (UniProt O75469); assay: ATG_PXR_TRANS: Attagene TRANS-FACTORIAL HepG2 Assay for human Pregnane X Receptor (PXR) (AID 2283008)
Nuclear receptor subfamily 1 group I member 2 (Homo sapiens), sequence (O75469 whole entry, looked up, the tested form may be a part): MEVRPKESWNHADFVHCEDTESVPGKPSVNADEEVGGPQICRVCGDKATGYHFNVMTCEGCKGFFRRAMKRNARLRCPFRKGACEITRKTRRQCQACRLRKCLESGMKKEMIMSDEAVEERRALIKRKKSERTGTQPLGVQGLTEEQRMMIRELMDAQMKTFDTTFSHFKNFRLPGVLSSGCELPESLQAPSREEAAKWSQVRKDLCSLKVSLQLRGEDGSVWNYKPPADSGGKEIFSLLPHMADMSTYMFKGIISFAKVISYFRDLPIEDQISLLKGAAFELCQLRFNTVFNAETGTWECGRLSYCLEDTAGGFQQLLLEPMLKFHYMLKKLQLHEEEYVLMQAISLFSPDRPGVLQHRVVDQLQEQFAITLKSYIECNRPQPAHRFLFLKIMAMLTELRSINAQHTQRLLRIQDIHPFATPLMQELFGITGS
Procedure, shortened: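 HepG2 cells transiently transfected with GAL4-UAS reporter units and PXR-Gal4 chimera, exposed 24 h. Reporter mRNA quantified by RT-PCR, fluorescent labelling, HpaI digestion and capillary electrophoresis; gain of signal vs DMSO.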

[3] = target: human Retinoic Acid Receptor gamma (RARg), RARG (gene 5916) (UniProt P13631); assay: ATG_RARg_TRANS: Attagene TRANS-FACTORIAL HepG2 Assay for human Retinoic Acid Receptor gamma (RARg) (AID 2283009)
human Retinoic Acid Receptor gamma (RARg), RARG (gene 5916), sequence (P13631 whole entry, looked up): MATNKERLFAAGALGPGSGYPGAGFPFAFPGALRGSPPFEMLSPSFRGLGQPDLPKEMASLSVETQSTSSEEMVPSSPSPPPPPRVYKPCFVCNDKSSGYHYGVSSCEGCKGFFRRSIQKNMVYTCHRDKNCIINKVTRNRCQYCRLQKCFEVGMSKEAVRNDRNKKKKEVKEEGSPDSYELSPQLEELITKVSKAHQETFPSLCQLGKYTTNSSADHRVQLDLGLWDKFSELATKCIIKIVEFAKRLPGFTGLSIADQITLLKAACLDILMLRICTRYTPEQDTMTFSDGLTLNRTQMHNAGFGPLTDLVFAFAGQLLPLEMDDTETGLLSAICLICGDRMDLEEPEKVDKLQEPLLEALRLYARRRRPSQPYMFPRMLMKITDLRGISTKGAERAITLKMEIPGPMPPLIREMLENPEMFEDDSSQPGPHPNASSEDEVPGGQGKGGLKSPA
Procedure, shortened: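 Transient transfection of HepG2 with multi-reporter constructs, then 24 h chemical treatment. Total RNA isolated, reverse-transcribed, PCR-amplified, fluorescently labelled and resolved by capillary electrophoresis; activity scored as mRNA induction versus DMSO.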

[4] = target: Retinoic acid receptor RXR-alpha (Homo sapiens) (UniProt P19793); assay: ATG_RXRa_TRANS: Attagene TRANS-FACTORIAL HepG2 Assay for human Retinoid X Receptor alpha (RXRa) (AID 2283012)
Retinoic acid receptor RXR-alpha (Homo sapiens), sequence (P19793 whole entry, looked up, the tested form may be a part): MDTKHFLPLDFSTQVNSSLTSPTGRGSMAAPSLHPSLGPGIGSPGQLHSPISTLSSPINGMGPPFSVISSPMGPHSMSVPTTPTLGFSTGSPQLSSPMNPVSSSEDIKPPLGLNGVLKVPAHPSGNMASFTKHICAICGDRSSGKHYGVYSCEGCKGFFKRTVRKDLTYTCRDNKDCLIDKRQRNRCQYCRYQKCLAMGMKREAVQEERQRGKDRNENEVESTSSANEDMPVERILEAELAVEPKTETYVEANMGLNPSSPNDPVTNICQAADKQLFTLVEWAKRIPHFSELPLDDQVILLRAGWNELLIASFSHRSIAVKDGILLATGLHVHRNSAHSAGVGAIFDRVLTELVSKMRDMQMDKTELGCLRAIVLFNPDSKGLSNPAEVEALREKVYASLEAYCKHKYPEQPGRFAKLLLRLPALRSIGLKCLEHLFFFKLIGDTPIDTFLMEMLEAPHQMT
Procedure, shortened: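 Transient transfection of human HepG2 with multiple GAL4-UAS reporter constructs; 24 h compound exposure; total RNA isolated, reverse-transcribed, PCR-amplified, 6-FAM labelled, HpaI-cut, resolved by capillary electrophoresis. Positive-direction fit versus DMSO.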

[5] = target: human Thyroid Receptor alpha (THRa1), THRA (gene 7067) (UniProt P10827); assay: ATG_THRa1_TRANS: Attagene TRANS-FACTORIAL HepG2 Assay for human Thyroid Receptor alpha (THRa1) (AID 2283014)
human Thyroid Receptor alpha (THRa1), THRA (gene 7067), sequence (P10827 whole entry, looked up, the tested form may be a part): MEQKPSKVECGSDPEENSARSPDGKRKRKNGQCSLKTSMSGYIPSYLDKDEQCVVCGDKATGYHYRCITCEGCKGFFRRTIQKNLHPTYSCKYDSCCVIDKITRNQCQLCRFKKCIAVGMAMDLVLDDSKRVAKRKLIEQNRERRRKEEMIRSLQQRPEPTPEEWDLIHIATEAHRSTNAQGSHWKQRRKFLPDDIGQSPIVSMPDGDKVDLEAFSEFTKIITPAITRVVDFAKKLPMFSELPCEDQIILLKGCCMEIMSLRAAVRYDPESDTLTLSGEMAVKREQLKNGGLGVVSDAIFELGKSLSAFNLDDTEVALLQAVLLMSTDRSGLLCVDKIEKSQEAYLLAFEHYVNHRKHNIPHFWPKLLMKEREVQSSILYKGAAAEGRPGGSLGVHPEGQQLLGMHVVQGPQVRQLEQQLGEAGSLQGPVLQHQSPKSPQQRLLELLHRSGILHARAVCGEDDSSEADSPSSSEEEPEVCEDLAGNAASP
Procedure, shortened: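 HepG2 cells transiently transfected with multiplexed GAL4-UAS reporter units for exogenous chimeric THRa1-Gal4; reporter mRNA measured 24 h after dosing by RT-PCR, 6-FAM labelling, HpaI digestion and capillary electrophoresis. Gain-of-signal fitted versus DMSO baseline.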

[6] = target: human RAR-related Orphan Receptor beta (RORb), RORB (gene 6096) (UniProt Q92753); assay: ATG_RORb_TRANS: Attagene TRANS-FACTORIAL HepG2 Assay for human RAR-related Orphan Receptor beta (RORb) (AID 2283010)
human RAR-related Orphan Receptor beta (RORb), RORB (gene 6096), sequence (Q92753 whole entry, looked up, the tested form may be a part): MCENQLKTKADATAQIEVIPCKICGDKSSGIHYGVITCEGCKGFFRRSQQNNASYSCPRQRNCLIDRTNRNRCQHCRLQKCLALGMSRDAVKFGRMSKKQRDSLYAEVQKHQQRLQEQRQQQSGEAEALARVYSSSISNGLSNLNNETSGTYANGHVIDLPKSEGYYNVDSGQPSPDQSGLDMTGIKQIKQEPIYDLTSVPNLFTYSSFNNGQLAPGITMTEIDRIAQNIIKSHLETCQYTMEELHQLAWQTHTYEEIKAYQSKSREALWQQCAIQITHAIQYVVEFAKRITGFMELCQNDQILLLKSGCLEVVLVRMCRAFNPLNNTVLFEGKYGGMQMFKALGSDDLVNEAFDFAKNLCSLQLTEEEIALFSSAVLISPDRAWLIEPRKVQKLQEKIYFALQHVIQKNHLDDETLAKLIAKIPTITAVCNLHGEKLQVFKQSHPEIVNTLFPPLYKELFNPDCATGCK
Procedure, shortened: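 Readout is reporter-gene mRNA induction, detected as fluorescence after RT-PCR and capillary electrophoresis, fitted for gain of signal against DMSO controls. Transiently transfected HepG2 liver cells carrying GAL4-UAS reporter constructs were treated for 24 hours.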

[7] = target: human Retinoid X Receptor beta (RXRb), RXRB (gene 6257) (UniProt P28702); assay: ATG_RXRb_TRANS: Attagene TRANS-FACTORIAL HepG2 Assay for human Retinoid X Receptor beta (RXRb) (AID 2283013)
human Retinoid X Receptor beta (RXRb), RXRB (gene 6257), sequence (P28702 whole entry, looked up, the tested form may be a part): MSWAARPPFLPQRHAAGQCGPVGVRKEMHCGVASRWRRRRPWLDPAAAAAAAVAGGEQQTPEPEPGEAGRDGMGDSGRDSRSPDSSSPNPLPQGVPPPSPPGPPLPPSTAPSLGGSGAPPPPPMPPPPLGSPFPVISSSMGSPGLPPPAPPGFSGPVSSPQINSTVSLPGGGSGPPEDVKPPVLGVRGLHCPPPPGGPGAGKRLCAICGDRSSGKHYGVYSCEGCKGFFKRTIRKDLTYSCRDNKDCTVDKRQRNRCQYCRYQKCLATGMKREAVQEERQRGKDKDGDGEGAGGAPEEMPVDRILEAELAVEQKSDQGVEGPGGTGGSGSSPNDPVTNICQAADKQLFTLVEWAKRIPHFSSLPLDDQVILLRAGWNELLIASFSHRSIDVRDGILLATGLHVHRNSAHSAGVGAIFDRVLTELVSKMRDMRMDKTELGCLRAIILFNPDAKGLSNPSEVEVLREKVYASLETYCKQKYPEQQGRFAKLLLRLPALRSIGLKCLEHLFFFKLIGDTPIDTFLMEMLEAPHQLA
Procedure, shortened: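 Transfect HepG2 with GAL4-UAS multi-reporter constructs (chimeric NR-Gal4, TRANS format); dose compound 24 h; isolate RNA, RT-PCR, FAM primer extension, HpaI digest; quantify by capillary electrophoresis; positive direction vs DMSO.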

[8] = target: Retinoic acid receptor alpha (Homo sapiens) (UniProt P10276); assay: ATG_RARa_TRANS: Attagene TRANS-FACTORIAL HepG2 Assay for human Retinoic Acid Receptor alpha (RARa) (AID 2283005)
Retinoic acid receptor alpha (Homo sapiens), sequence (P10276 whole entry, looked up, the tested form may be a part): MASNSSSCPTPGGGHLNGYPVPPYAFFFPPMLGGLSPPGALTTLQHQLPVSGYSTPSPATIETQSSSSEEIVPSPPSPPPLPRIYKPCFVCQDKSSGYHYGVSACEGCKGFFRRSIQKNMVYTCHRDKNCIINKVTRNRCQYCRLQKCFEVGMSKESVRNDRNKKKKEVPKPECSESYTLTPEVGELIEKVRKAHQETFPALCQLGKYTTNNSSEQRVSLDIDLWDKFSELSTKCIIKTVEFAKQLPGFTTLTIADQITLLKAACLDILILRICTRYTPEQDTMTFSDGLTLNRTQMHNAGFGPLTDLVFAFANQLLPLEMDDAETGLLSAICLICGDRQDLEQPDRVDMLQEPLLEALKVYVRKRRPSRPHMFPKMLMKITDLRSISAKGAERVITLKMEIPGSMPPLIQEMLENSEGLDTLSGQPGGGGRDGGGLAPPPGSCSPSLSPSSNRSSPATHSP
Procedure, shortened: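 Reporter transcripts, measured by RT-PCR with fluorescent labeling and capillary electrophoresis after 24 h dosing, reflect activity of an exogenous human RARa–GAL4 fusion in transiently transfected HepG2. Fitted for increase relative to DMSO.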

[9] = target: human RAR-related Orphan Receptor gamma (RORg), RORC (gene 6097) (UniProt P51449); assay: ATG_RORg_TRANS: Attagene TRANS-FACTORIAL HepG2 Assay for human RAR-related Orphan Receptor gamma (RORg) (AID 2283011)
human RAR-related Orphan Receptor gamma (RORg), RORC (gene 6097), sequence (P51449 whole entry, looked up, the tested form may be a part): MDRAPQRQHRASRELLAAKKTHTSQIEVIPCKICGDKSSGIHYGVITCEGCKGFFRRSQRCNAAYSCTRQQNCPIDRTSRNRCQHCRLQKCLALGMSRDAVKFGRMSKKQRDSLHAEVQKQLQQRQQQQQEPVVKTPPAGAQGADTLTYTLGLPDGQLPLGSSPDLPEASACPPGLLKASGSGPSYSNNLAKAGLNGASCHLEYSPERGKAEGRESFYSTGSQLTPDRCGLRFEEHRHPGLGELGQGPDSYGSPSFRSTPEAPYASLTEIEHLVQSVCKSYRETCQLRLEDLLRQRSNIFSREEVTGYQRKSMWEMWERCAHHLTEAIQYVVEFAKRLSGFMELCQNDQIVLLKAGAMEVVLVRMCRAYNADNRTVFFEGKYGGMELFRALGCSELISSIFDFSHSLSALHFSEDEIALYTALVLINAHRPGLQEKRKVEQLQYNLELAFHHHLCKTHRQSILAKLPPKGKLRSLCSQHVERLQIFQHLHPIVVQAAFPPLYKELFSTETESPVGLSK
Procedure, shortened: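 Readout: reporter transcript induction (RT-PCR, fluorescent primer extension, capillary electrophoresis) after 24 h compound exposure of transiently transfected HepG2 cells carrying a RORg-Gal4 chimera and GAL4-UAS reporters; DMSO served as baseline, with increasing signal fitted.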

[10] = target: human Vitamin D Receptor (VDR), VDR (gene 7421) (UniProt P11473); assay: ATG_VDR_TRANS: Attagene TRANS-FACTORIAL HepG2 Assay for human Vitamin D Receptor (VDR) (AID 2283022)
human Vitamin D Receptor (VDR), VDR (gene 7421), sequence (P11473 whole entry, looked up, the tested form may be a part): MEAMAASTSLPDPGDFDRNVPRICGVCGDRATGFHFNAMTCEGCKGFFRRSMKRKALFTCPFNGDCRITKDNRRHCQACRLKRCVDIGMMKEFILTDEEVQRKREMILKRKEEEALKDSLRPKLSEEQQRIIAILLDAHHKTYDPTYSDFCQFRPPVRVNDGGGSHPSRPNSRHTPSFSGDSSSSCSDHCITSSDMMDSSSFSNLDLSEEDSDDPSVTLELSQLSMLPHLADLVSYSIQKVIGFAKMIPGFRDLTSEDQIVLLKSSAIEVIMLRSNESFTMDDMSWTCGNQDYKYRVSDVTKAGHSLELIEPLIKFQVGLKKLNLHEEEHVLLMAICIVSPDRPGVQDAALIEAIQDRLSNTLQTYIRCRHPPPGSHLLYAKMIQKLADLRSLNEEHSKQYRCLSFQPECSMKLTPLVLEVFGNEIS
Procedure, shortened: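 HepG2 cells were transiently transfected with multiple GAL4-UAS reporter units, so signal reflects exogenous chimeric receptor-Gal4 activity. After 24 h compound exposure, reporter mRNA was measured by RT-PCR, fluorescent labelling and capillary electrophoresis, fitted for gain of signal versus DMSO.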

Measured: AC50

CC(c1ccc(O)cc1)c1ccc(O)cc1
active: [2] 27.7 µM
inactive: [1] | [3] | [4] | [5]

CC1(C)[C@H](/C=C2\CCSC2=O)[C@@H]1C(=O)OCc1coc(Cc2ccccc2)c1
inactive: [6] | [7]
active: [1] 1.05 µM | [2] 0.731 µM

Cc1cc(Cl)ccc1O
active: [7] 100 µM
inactive: [8] | [1] | [2] | [4]

Fc1cccc(Cl)c1CCl
inactive: [2] | [6] | [9] | [4] | [7] | [5]
active: [1] 4.39 µM

CCCSP(=S)(OCC)Oc1ccc(Cl)cc1Cl (centres undefined)
active: [1] 24.3 µM | [2] 2.51 µM | [7] 27 µM
inactive: [6] | [9] | [4]

CCC[CH2][Sn]([CH2]CCC)([CH2]CCC)[CH2]CCC
active: [1] 3.29 µM | [2] 9.24 µM | [4] 0.866 µM | [7] 0.0334 µM
inactive: [3] | [5]

COc1ccc(N)cc1
inactive: [1] | [2] | [6] | [9] | [5]

CCCCOC(C)=O
inactive: [8] | [1] | [2] | [3] | [6] | [9] | [4] | [5]

N#CCC#N
active: [4] 43.1 µM | [7] 10.3 µM
inactive: [8] | [2] | [5] | [10]

C[As+](C)(C)CC(=O)[O-]
inactive: [8] | [3] | [6] | [9]

CCC[N+](CCC)(CCC)CCC
inactive: [8] | [3] | [6] | [4] | [7]

O=C(NC(=O)c1c(F)cccc1F)Nc1cc(Cl)c(F)c(Cl)c1F
inactive: [8] | [1] | [3] | [9]

CCOCn1c(-c2ccc(Cl)cc2)c(C#N)c(Br)c1C(F)(F)F
inactive: [8] | [3] | [4] | [7] | [5] | [10]

O=S1(=O)OC(c2cc(Br)c(O)c(Br)c2)(c2cc(Br)c(O)c(Br)c2)c2ccccc21
active: [1] 36.9 µM
inactive: [8] | [3] | [6] | [4] | [5]

C=C(C)C(=O)OCCCCOC(=O)C(=C)C
active: [1] 79.9 µM
inactive: [2] | [3] | [6] | [4] | [7] | [10]

O=S(=O)(Oc1ccc(Cl)cc1)c1ccc(Cl)cc1
inactive: [6] | [4] | [5] | [10]
active: [1] 27.5 µM | [2] 4.68 µM

CCOC(=O)c1ccccc1S(=O)(=O)NC(=O)Nc1nc(Cl)cc(OC)n1
inactive: [8] | [2] | [3] | [6] | [5]

Cc1cccc(N=Nc2ccc(N(C)C)cc2)c1
inactive: [1] | [2] | [6] | [4] | [7]

C=CCCl
inactive: [8] | [1] | [2] | [3] | [9] | [10]

Brc1c(Br)c(Br)c(Oc2c(Br)c(Br)c(Br)c(Br)c2Br)c(Br)c1Br
inactive: [8] | [1] | [2] | [3] | [6] | [9] | [4] | [7] | [5] | [10]

Brc1ccc(Br)cc1
inactive: [8] | [1] | [6] | [5]

CC(F)(F)CC(F)(F)F
inactive: [1] | [2] | [3] | [4] | [7] | [5] | [10]

CN(C)CCN(C)C
inactive: [8] | [6] | [9] | [7] | [5]

CC(=O)CN(CC(C)=O)N=O
inactive: [1] | [2] | [6] | [4] | [7] | [5]

O=c1nc(O)n(Cl)c(=O)n1Cl
inactive: [1] | [2] | [6] | [9] | [4] | [7] | [5]

CCCCCCCCCCBr
active: [1] 19.8 µM | [7] 100 µM
inactive: [8] | [9] | [4]

C=CCN=C=S
inactive: [1] | [2] | [6] | [7] | [5] | [10]

CC(C)C(C)(N)C#N (centres undefined)
inactive: [8] | [2] | [9] | [4] | [7] | [5] | [10]

N#Cc1ccccc1Cl
inactive: [8] | [2] | [6] | [7] | [10]

O=C/C(Cl)=C(/Cl)C(=O)O
inactive: [2] | [6] | [9] | [4] | [7] | [5] | [10]
active: [1] 46.7 µM
